In the supplement of paper PMC6555819 one finds PBM binding z-score data, which are given here for seven sequences.

Holding throughout (assay): PBM binding z-score (relative to random genomic background probes); higher = stronger binding; sequences stand for … in GC…GCGATTGACAGCGTAGAATGAAGG
In test [1] the test system is FXR:RXRa (NR concentration 270 nM, RXRa partner concentration 90 nM). The essentials: (§1)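 Each nuclear receptor dimer, without ligand, was incubated for 1 h on custom Agilent 4×180K protein-binding microarrays. Binding was detected with antibodies against each partner (one per run), and scanned fluorescence was regression-normalized. The binding z-scores are referenced to random human genomic background probes.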

The subject of test [2] is LXRa:RXRa (NR concentration 270 nM, RXRa partner concentration 90 nM). The essentials: as §1
Test [3] has as its system LXRa homodimer (NR concentration 270 nM). The essentials:
as §1

In test [4] the test system is LXRb:RXRa (NR concentration 270 nM, RXRa partner concentration 90 nM). The essentials: as §1
The subject of test [5] is LXRb homodimer (NR concentration 270 nM). The essentials:
as §1

The test system of test [6] is PPARa:RXRa (NR concentration 270 nM, RXRa partner concentration 90 nM). The essentials: as §1
In test [7] the test system is PPARg:RXRa (NR concentration 180 nM, RXRa partner concentration 90 nM). The essentials: as §1
In test [8] the test system is PPARg:RXRa 270nM:90nM, anti-RXR (NR concentration 270 nM, RXRa partner concentration 90 nM). The essentials: as §1
For test [9], the system named is PPARg:RXRa 30nM:10nM, anti-RXR (NR concentration 30 nM, RXRa partner concentration 10 nM). The essentials:
as §1

Test [10] has as its system PPARg:RXRa 90nM:30nM, anti-RXR (NR concentration 90 nM, RXRa partner concentration 30 nM). The essentials:
as §1

The subject of test [11] is PPARg:RXRa DBDmut IVT, anti-RXR (DBD mutation: RXRa K156A/R161A, NR concentration 270 nM, RXRa partner concentration 90 nM). The essentials:
as §1

Test [12] deals with PPARg:RXRa IVT, anti-PPARg (NR concentration 270 nM, RXRa partner concentration 90 nM). The essentials: as §1
The subject of test [13] is PPARg DBDmut:RXRa IVT, anti-PPARg (DBD mutation: PPARg1 K132A/R137A, NR concentration 270 nM, RXRa partner concentration 90 nM). The essentials:
as §1

Test [14] concerns PPARg DBDmut IVT, anti-PPARg (DBD mutation: PPARg1 K132A/R137A, NR concentration 270 nM). The essentials:
as §1

Test [15] relates to PPARg homodimer (NR concentration 180 nM). The essentials:
as §1

Test [16] deals with PXR:RXRa (NR concentration 270 nM, RXRa partner concentration 90 nM). The essentials:
as §1

Test [17] has as its system PXR homodimer (NR concentration 270 nM). The essentials:
as §1

Test [18] relates to RARa:RXR (NR concentration 270 nM, RXRa partner concentration 90 nM). The essentials:
as §1

Test [19] relates to RARa homodimer (NR concentration 270 nM). The essentials:
as §1

Test [20] relates to RARb:RXRa (NR concentration 270 nM, RXRa partner concentration 90 nM). The essentials:
as §1

Turning to ACTTACGGGTCAAAGAGGTTATAGCACGCGTATA, the PBM binding z-score in [1] was 6.96; in test [2], 5.48; in test [3], 1.34; in test [4], 4.61; in test [5], 0.72; in test [6], 5.71. Also, the PBM binding z-score came out at 5.28 in test [7]; 5.31 in test [8]; 2.31 in test [9]; 4.28 in [10]; 3.17 in [11]; 3.85 in test [12]. Further, the PBM binding z-score worked out at 1.03 in test [13]; 1.26 in [14]; 3.6 in test [15]; 4.91 in test [16]; 2.73 in [17]; 4.84 in test [18]. Moreover, the PBM binding z-score in test [19] came to 1.4; in test [20] it was 3.99.

As to CGTCCAAGGTCAAGATCAGTGAAAGAGACTCGAA, the PBM binding z-score in test [1] was determined as 6.95; in [2] it was 4.97; in test [3], 0.248; in test [4], 3.85; in [5], 0.6; in test [6], 5.63. Besides, the PBM binding z-score was 4.78 in test [7]; 5.2 in test [8]; 1.46 in test [9]; 3.58 in test [10]; 3.03 in test [11]; 3.31 in test [12]. The PBM binding z-score in [13] is 0.858; in [14], 0.353; in test [15] it was 2.49; in [16] it was 3.3; in test [17] it was 0.349; in test [18] it was 3.99. Further, the PBM binding z-score in test [19] was 1.69; in test [20] it was 5.14.

Turning to TCTTGGAGATCAATAGAGGTTAAGAAAGTGCGCT, the PBM binding z-score was 1.28 in test [1]; 3.82 in test [2]; 0.422 in test [3]; 2.09 in [4]; -0.451 in test [5]; 1.94 in test [6]. Further, the PBM binding z-score in [7] was -0.159; in test [8] it was 1.27; in [9], 2.09; in test [10], 1.59; in [11], 0.87; in [12], 0.273. Moreover, the PBM binding z-score in test [13] is 0.0631; in [14], -0.22; in test [15], 0.19; in [16] it was 3.33; in test [17], -0.00174; in [18] it was 1.94. For the same sequence, the PBM binding z-score in test [19] was determined as 0.245; in test [20], 0.9.

ATATGTAGGTTACATCCGCGTCATTCAGGCTATG: the PBM binding z-score in test [1] worked out at 0.387; in test [2] it was 1.31; in [3], 0.198; in test [4], 0.733; in test [5], 0.789; in test [6] it was 3.15. Besides, the PBM binding z-score in test [7] came to 4.94; in test [8], 3.92; in test [9] it was 1.86; in test [10], 3.52; in [11] it was 7.33; in [12], 7.28. Moreover, the PBM binding z-score came to 2.01 in [13]; 1.99 in [14]; 0.907 in [15]; 0.229 in test [16]; 0.0394 in [17]; 0.412 in test [18]. The PBM binding z-score in test [19] was found to be 0.447; in test [20], 0.941.

For CAAACTAGGTCACCGGCAGGTCAAAGTCCGCATG, the PBM binding z-score in test [1] worked out at 5.82; in test [2], 5.46; in test [3], 3.97; in [4], 4.21; in test [5], 0.888; in [6], 5.7. Further, the PBM binding z-score was 9.54 in [7]; 7.62 in [8]; 5.44 in [9]; 7.61 in [10]; 8.64 in [11]; 8.72 in [12]. Moreover, the PBM binding z-score in test [13] came to 2.38; in test [14], 0.783; in [15], 4.83; in [16] it was 5.26; in [17], 0.922; in test [18], 6.42. Moreover, the figures for the PBM binding z-score in test [19] and in test [20] were 1.55 and 4.93, respectively.

In the case of ATCTCTAGGTAAAGATAGTTGAGTGAATGCAAAT, the PBM binding z-score was 0.323 in test [1]; 0.358 in test [2]; -0.0172 in test [3]; 0.23 in [4]; 0.435 in test [5]; 0.437 in test [6]. In addition, the PBM binding z-score in test [7] stood at 0.538; in [8], 0.246; in [9], 0.222; in test [10], 0.29; in test [11] it was 2.14; in test [12] it was 1.82. Besides, the PBM binding z-score in test [13] came to 1.87; in test [14], 0.639; in test [15] it was 0.295; in [16], 0.221; in test [17] it was 0.497; in test [18], 0.592. Further, the PBM binding z-score in test [19] was 1.46; in test [20], -0.0235.

As for CTTACTGGGCCAAAAAGGTCATTGATGCCGATAA, the PBM binding z-score in [1] worked out at 4.42; in test [2] it was 4.75; in test [3], 3.31; in [4] it was 4.26; in [5], 0.76; in test [6], 5.17. The PBM binding z-score in test [7] is 5.05; in test [8] it was 5.24; in test [9] it was 2.89; in [10], 4.69; in test [11], 6.06; in test [12], 5.95. The PBM binding z-score in [13] turned out to be 2.51; in test [14], 1.61; in test [15], 4.12; in [16], 5.01; in [17] it was 4.11; in test [18], 5.16. Further, the PBM binding z-score in test [19] is 1.79; in test [20], 4.03.
